Among the data in PubChem BioAssay (NCATS) are activity, negative = inhibition and Potency values, retold here.

Results filed as inconclusive are left out. Unmarked numbers belong to inactive results. The source made the active and inactive calls. The call rests on the fitted dose curve; in most records, active means well fitted inhibition curve with a large enough effect; inconclusive means small, poorly fitted or top-dose-only effect; inactive means flat fitted curve, though single readings scatter.

Assay [1] can be described thus: qHTS profiling for inhibitors of Plasmodium falciparum proliferation (AID 504749). Further: nearly all actives have a fitted effect of over 60% in size.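 On activity, negative = inhibition: 0% = DMSO vehicle and full inhibition = artemisinin control.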 The note with it: P. falciparum in erythrocytes, SYBR Green DNA, 72 h. The method in brief: (§1)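 Fluorescence of SYBR Green-bound parasite DNA, read at 485/535 nm, served as the growth measure. Infected erythrocytes were cultured with compound 72 h; artemisinin (0.29 uM) and DMSO wells defined the normalization range.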

The test system of the next assay is 3D7. Described as above. The note with it: P. falciparum in erythrocytes, SYBR Green DNA, 72 h; series mostly up to 28.7 µM. The method in brief:
as §1

The test system of the next assay is 7G8. The assay is described as above. As to conditions: P. falciparum in erythrocytes, SYBR Green DNA, 72 h; series mostly up to 28.7 µM. The method in brief:
as §1

Another assay has as its system AA1029. The assay is described as above. The note with it: P. falciparum in erythrocytes, SYBR Green DNA, 72 h; series mostly up to 28.7 µM. Summed up:
as §1

The test system of the next assay is AS120. The description is as above. The note with it: P. falciparum in erythrocytes, SYBR Green DNA, 72 h; series mostly up to 28.7 µM. The method in brief: as §1
The next assay has as its system ATS189. The description is as above. As to conditions: P. falciparum in erythrocytes, SYBR Green DNA, 72 h; series mostly up to 28.7 µM. Summed up:
as §1

Another assay relates to ATS95. Described as above. As to conditions: P. falciparum in erythrocytes, SYBR Green DNA, 72 h; series mostly up to 28.7 µM. Summed up: as §1
The next assay relates to C2A. Described as above. The note with it: P. falciparum in erythrocytes, SYBR Green DNA, 72 h; series mostly up to 28.7 µM. The method in brief:
as §1

The subject of a further assay is CP185. The assay is described as above. As to conditions: P. falciparum in erythrocytes, SYBR Green DNA, 72 h; series mostly up to 28.7 µM. Summed up: as §1
A further assay has as its system CP191. The description is as above. The note with it: P. falciparum in erythrocytes, SYBR Green DNA, 72 h; series mostly up to 28.7 µM. The method in brief:
as §1

The mark [2] stands for this setting: at 28.7 µM (top of the series), parasite line A.
Where [3] appears, read: at 28.7 µM (top of the series), parasite line B.
Potency means the concentration at half of the fitted maximal effect.

Take `CCC1C(C)=NN=C(c2ccc(OC)c(OC)c2)c2cc(OC)c(OC)cc21` (centres undefined): the results for the activity, negative = inhibition in [1] (setting [2]) and in assay [1] (setting [3]) were 12.9% and 13.3%, respectively. Moreover, the Potency entry in the assay with 3D7, in the assay on AA1029, with AS120, in the assay on ATS189, in the assay with ATS95 and in the assay on C2A was “inactive” throughout. For the same molecule, the Potency result in the assay on CP185 and in the assay on CP191 was “inactive” in each case. In the assay with 7G8, the Potency was 14.1 µM (active).
Take `O=C1CCO1`: the activity, negative = inhibition in assay [1] (setting [2]) is -3.97%; in [1] (setting [3]), -7.7%. For the same molecule, the Potency entry with 3D7, with 7G8, in the assay with AA1029, in the assay with AS120, in the assay on ATS189 and in the assay on ATS95 was “inactive” each time. Moreover, the Potency entry with C2A, in the assay with CP185 and in the assay on CP191 was “inactive” in each case.
On to `CCON=O`, for which the activity, negative = inhibition is -4.19% in assay [1] (setting [2]) and 0.895% in assay [1] (setting [3]). In addition, the Potency result in the assay on 3D7, in the assay with 7G8, with AA1029, in the assay on AS120, with ATS189 and with ATS95 was “inactive” each time. Besides, the Potency result with C2A, in the assay with CP185 and with CP191 was “inactive” in each case.
For `CC(C)Nc1ccc(Nc2ccccc2)cc1`, the Potency in assay [1] (parasite line A) was 3.16 µM (active); in assay [1] (parasite line B), 5.01 µM (active); with 3D7 it was 6.31 µM (active); in the assay on 7G8, 8.91 µM (active); in the assay with AA1029 it was 7.08 µM (active); with AS120, 11.2 µM (active). The Potency was 5.62 µM (active) in the assay on ATS189; 7.94 µM (active) in the assay with ATS95; 8.91 µM (active) in the assay with C2A; 8.91 µM (active) in the assay on CP185; 4.47 µM (active) with CP191.
For `C[CH2][Hg][S]c1ccccc1C(=O)O`, the Potency was 2.82 µM (active) in assay [1] (parasite line A); 3.16 µM (active) in assay [1] (parasite line B); 1.78 µM (active) with 3D7; 1.12 µM (active) in the assay with 7G8; 3.16 µM (active) with AA1029; 3.16 µM (active) with AS120. The Potency is 3.55 µM (active) in the assay with ATS189; 2 µM (active) with ATS95; 3.98 µM (active) in the assay with C2A; 2 µM (active) in the assay with CP185; 3.55 µM (active) in the assay on CP191.
`O=[N+]([O-])c1ccccc1`: the figures for the activity, negative = inhibition in assay [1] (setting [2]) and in [1] (setting [3]) were -4.98% and 4.83%, respectively. Further, the Potency result in the assay with 3D7, in the assay on 7G8, in the assay on AA1029, in the assay with AS120, with ATS189 and in the assay on ATS95 was “inactive” each time. Besides, the Potency entry with C2A, in the assay on CP185 and in the assay with CP191 was “inactive” in each case.
As to `CC(Cc1ccccc1)NC=O` (centres undefined), the activity, negative = inhibition in assay [1] (setting [2]) was 1.78%; in assay [1] (setting [3]) it was 3.72%. Further, the Potency entry in the assay on 3D7, in the assay on 7G8, in the assay on AA1029, in the assay on AS120, in the assay with ATS189 and in the assay on ATS95 was “inactive” each time. Moreover, the Potency result in the assay on C2A, with CP185 and with CP191 was “inactive” throughout.
`COC1=CC=C2[C@H]3Cc4ccc(OC)c5c4[C@@]2(CCN3C)[C@H]1O5`: the activity, negative = inhibition is -6.15% in assay [1] (at 12.8 µM (top of the series), parasite line A) and 12.3% in assay [1] (at 12.8 µM (top of the series), parasite line B). The Potency entry in the assay with 3D7, in the assay on 7G8, with AA1029, in the assay with AS120, with ATS189 and in the assay on ATS95 was “inactive” each time. Also, the Potency entry with C2A, in the assay with CP185 and in the assay with CP191 was “inactive” throughout.
Take `Oc1cc(Cl)c(Cl)cc1Cl`: the activity, negative = inhibition in assay [1] (setting [2]) is 4.1%; in [1] (setting [3]) it was -8.4%. Also, the Potency result with 3D7, in the assay with AA1029, with AS120, in the assay with ATS189, with ATS95 and in the assay with C2A was “inactive” each time. In addition, the Potency entry in the assay on CP185 and in the assay with CP191 was “inactive” throughout. In addition, the Potency in the assay with 7G8 is 11.2 µM (active).
